CYP2C9 inh: blockers of cytochrome P450 2C9 activity – biochemical, luminescence, ADME assay, primary screen. 96,000 tested, 20% active. CYP2C9 Supersomes, luciferin-H conversion. P11712. inhibition, % at 5 µM. AID 777, 2007;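 active = blocking of liver enzyme CYP2C9 beyond about 50% at 5 µM, limit read from the data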
Target sequence (P11712 whole entry, looked up): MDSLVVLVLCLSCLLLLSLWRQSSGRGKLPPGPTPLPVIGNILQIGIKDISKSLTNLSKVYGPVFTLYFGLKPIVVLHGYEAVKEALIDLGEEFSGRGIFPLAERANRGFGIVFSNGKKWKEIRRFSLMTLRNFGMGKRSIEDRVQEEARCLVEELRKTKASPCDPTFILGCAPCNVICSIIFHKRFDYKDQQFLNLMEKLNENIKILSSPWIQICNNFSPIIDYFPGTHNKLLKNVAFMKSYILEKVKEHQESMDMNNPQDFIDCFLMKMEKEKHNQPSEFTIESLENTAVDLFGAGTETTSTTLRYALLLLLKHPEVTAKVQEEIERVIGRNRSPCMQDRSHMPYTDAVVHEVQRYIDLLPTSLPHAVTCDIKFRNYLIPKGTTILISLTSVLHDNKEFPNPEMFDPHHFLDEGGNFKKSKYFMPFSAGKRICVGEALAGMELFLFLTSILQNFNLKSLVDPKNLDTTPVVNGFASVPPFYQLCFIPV
cytoskel mod: modifiers of F-actin cytoskeleton organization, primary screen, imaging, HUVEC, phalloidin staining, high-content imaging; HUVEC TNFa F-actin phalloidin imaging; inhibition, % at 2 µM; 91,000 tested, 0.18% active; AID 836, 2007;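 active = inhibition above the batch mean plus 3 SD and confirmed as a hit by visual image inspection, cut at about 30% in these data, passing the limit was not always enough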
CYP2C19 activ: human CYP2C19 activators, primary screen, biochemical, luminescence; Cytochrome P450 2C19 (Homo sapiens), P33261; recombinant CYP2C19, luciferin-H EGE luminescence; hits give high values; 0 = fully inhibited enzyme, 1 = untreated enzyme; activation factor at 5 µM; 96,000 tested, under 10 active; AID 1025, 2008;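 active = activation factor of at least 2 at 5 µM in the primary screen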;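 also: 0 = wells with 2.5 mM tranylcypromine and 1 = vehicle-only wells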
CYP2C9 act: human CYP2C9 activators, primary screen, biochemical, luminescence; activation factor at 5 µM; recombinant CYP2C9, luciferin-H conversion; hits give high values; factor 1 = untreated enzyme, 0 = blocked; Cytochrome P450 2C9 (Homo sapiens), P11712; 96,000 tested, 1.4% active;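 active = activation factor of 2 or more for CYP2C9 at a 5 µM dose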;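 also: 0 = sulfaphenazole-blocked wells and 1 = vehicle-only wells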
CYP2C19 inhib: blockers of cytochrome P450 2C19 activity – biochemical, luminescence, ADME assay, primary screen; CYP2C19 Supersomes, luciferin-H EGE luminescence, 30 min; inhibition, % at 5 µM; 96,000 tested, 21% active;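 active = CYP2C19 inhibition above a set limit at 5 µM in the primary screen, cut at about 50% in these data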;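 also: plate controls were negative control wells for no effect and 2.5 mM tranylcypromine positive control for full effect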
E-sel TNF inh: E-selectin induction blockers in HUVEC – imaging, immunofluorescence, high content, primary screen | HUVEC TNFa-induced E-selectin immunofluorescence | inhibition, % at 2 µM | 120,000 tested, 0.71% active | AID 1246, 2008;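 active = inhibition above the batch mean plus 3 SD, and confirmed as a hit on visual image review, cut at about 43% in these data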;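 also: 0% = TNF-stimulated DMSO wells and 100% = unstimulated control wells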
* = called active by the depositor; u = inconclusive; x = no result shown. This is a sample that favours compounds with a hit; in the whole collection about 22% have one here.

SMILES	CYP2C9 inh	cytoskel mod	CYP2C19 activ	CYP2C9 act	CYP2C19 inhib	E-sel TNF inh
COc1cc2c(cc1NS(=O)(=O)N1CCCCC1)oc1ccccc12	-60.9	14.0	0.3	1.6	70.5*	9.9
Clc1ccc(CNc2nc(N3CCOCC3)nc(N3CCOCC3)n2)cc1	75.4*	-0.2	0.2	0.2	77.1*	1.8
COc1ccc(NC(=O)CSc2nc(NS(=O)(=O)c3ccccc3)cc(=O)[nH]2)cc1	17.0	9.4	1	0.8	1.3	x
Cc1cccc(Cl)c1OCCCCn1ccnc1	96.0*	-2.5	0	0	100.0*	-11.1
CCCCN(C(=O)Nc1ccc(Cl)cc1)C1CCN(C(C)=O)CC1	-4.0	9.5	1	1	4.6	-23.4
CCOC(=O)C(C(=O)OCC)N(C#N)c1nc(C)cc(C)n1	-37.7	11.7	1.1	1.4	-7.5	-19.0
O=C(CN1CCN(c2ccccc2F)CC1)Nc1ccccc1F	80.5*	1.7	0.1	0.2	88.2*	x
CN1CCN(c2ccccc2NC(=O)c2cccc(OCc3ccccc3)c2)CC1	51.8*	3.6	0.5	0.5	49.9	-25.0
CCOC(=O)/C(C(=O)Nc1ccccc1Br)=C1/NC(C)(C)Cc2ccccc21	x	x	x	x	x	12.2
O=c1c2c(C(F)(F)F)cc(C(F)(F)F)nc2[nH]n1-c1ccccc1	83.6*	x	1	0.2	2.3	-10.6
COCc1nnc(NC(=O)c2ccc(S(=O)(=O)N(C)c3ccccc3)cc2)o1	77.1*	-15.9	0.9	0.2	5.0	x
COc1ccc2cc(C(C)=O)c(=O)oc2c1	x	x	x	x	x	8.2
O=C1Cc2ccccc2N1c1c(Cl)cccc1Cl	x	9.5	x	x	x	-10.9
COCCn1c(C)cc(C(=O)COC(=O)c2ccc3ncsc3c2)c1C	-98.7	-19.1	0.7	2*	28.6	1.3
COc1ccccc1NS(=O)(=O)c1ccc(/C=C/C(=O)O)cc1	x	x	x	x	x	6.0
CCC(=O)c1ccc(OCC(O)Cn2cnc3ccccc32)cc1 (stereo not given)	14.0	1.7	0.9	0.9	8.8	8.8
C/C(=N\NC(=O)Cc1c[nH]c2ccccc12)c1ccc2ccccc2c1	x	x	x	x	x	-18.6
CCn1c(CNC(=O)c2ccc(OC)c(OC)c2)nnc1SCC(=O)c1ccc(OC)cc1	-11.7	-5.0	0.9	1.1	10.6	8.9
COc1ccc(C)cc1NC(=O)NC(C)c1ccncc1 (stereo not given)	x	x	x	x	x	6.2
COc1ccc(C(=O)COC(=O)CSCc2c(C)noc2C)cc1OC	34.4	-4.1	0.4	0.7	64.2*	x
Cc1nn(-c2ccccc2)c(C)c1C(=O)OCC(=O)NC12CC3CC(CC(C3)C1)C2	27.0	6.2	0.3	0.7	67.5*	x
CC(C)(C)OC(=O)N1CCC[C@@H]1C(=O)N1CCC(C(=O)O)CC1	-12.8	x	1.1	1.1	-12.7	4.7
Cc1ccn(Cc2n[nH]c(=S)n2Cc2ccccc2)n1	10.9	10.0	0.6	0.9	42.1	-1.8
O=C(CN1C2=NCCN2c2ccccc21)c1ccc(Br)cc1	10.3	40.7	0.8	0.9	21.4	-5.8
CCC(CO)Nc1ncnc2c1cnn2-c1ccc(Cl)cc1 (stereo not given)	65.2*	-19.9	0.5	0.3	46.5	x
SMILES	CYP2C9 inh	cytoskel mod	CYP2C19 activ	CYP2C9 act	CYP2C19 inhib	E-sel TNF inh
C=CCN1CC2CC3(COc4cc(C)cc(C)c4)C=CC2(O3)C1=O (stereo not given)	45.4	0.3	0.4	0.5	64.7*	-11.0
Cc1cccc(N2CCN(C(=O)c3cccc(N4C(=O)C5CC=CC(C)C5C4=O)c3)CC2)c1C (stereo not given)	58.7*	-4.9	0.7	0.4	27.5	2.1
CC(Sc1ccc(Cl)cc1)C(=O)Nc1ccc2c(c1)OCO2 (stereo not given)	x	-2.3	x	x	x	15.3
O=C(COc1ccc(/C=N/NC(=O)c2ccc(O)cc2)cc1)Nc1cccc([N+](=O)[O-])c1	x	x	x	x	x	-7.1
COc1ccc(C(=O)c2cc3ccc(O)cc3oc2=O)cc1	35.0	-1.6	0.4	0.7	62.8*	-26.9
Cc1cccc(N2CCN(c3cccc(C)c3)C2c2cccnc2)c1	20.6	-21.0	0.5	0.8	46.7	u
OCCN=C(c1ccccc1)C12CN3CN(CN(C3)C1)C2	-4.5	13.3	1.1	1	-6.5	x
COC(=O)c1ccc(NS(=O)(=O)c2cccc3cccnc23)cc1	7.7	1.2	1.1	0.9	-5.4	x
Nc1c(C(=O)NCCc2ccccc2)nnn1Cc1ccccc1	x	x	x	x	x	-4.7
CCOc1ccc(NC(=O)CCN2CCN(S(=O)(=O)c3cc(Cl)ccc3OC)CC2)cc1	67.6*	-19.3	0	0.3	96.4*	x
Cc1ccccc1NC(=O)C1CCCN(S(=O)(=O)c2cnc[nH]2)C1 (stereo not given)	56.3*	15.8	0.4	0.4	63.5*	x
Cc1ccc(N/C(SCc2ccccc2C)=C(/C#N)C(=O)NCc2ccco2)cc1C	79.5*	1.5	0.7	0.2	28.9	5.8
O=c1c2ccccc2nnn1CSc1nnc(-c2cccnc2)n1-c1ccccc1F	2.1	38.8	0.2	1	75.2*	x
OC(CNCc1ccco1)Cn1c2ccccc2c2ccccc21 (stereo not given)	32.2	-1.6	0.4	0.7	64.9*	5.8
Cc1cc(C)c(C#N)c(SCS(=O)Cc2ccccc2)n1 (stereo not given)	23.2	-14.8	0.3	0.8	68.4*	x
COC(=O)c1sccc1NC(=O)CN(C)NS(=O)(=O)c1ccc(F)cc1	91.3*	-11.1	0.8	0.1	16.7	-13.8
O=C(c1ccco1)N1CCN(C(=O)C2CCN(S(=O)(=O)c3cnc[nH]3)CC2)CC1	-21.3	x	1.2	1.2	-19.3	12.2
O=C1c2ccccc2C(O)(Cc2ccccc2)N1Cc1ccco1 (stereo not given)	x	27.7	x	x	x	2.7
O=C1NCCCc2c1no[n+]2[O-]	-21.8	6.9	1	1.2	-2.8	14.2
COc1ccccc1NC(=O)COC(=O)c1ccccc1C(=O)N1CCN(c2ccccc2)CC1	x	x	x	x	x	48.8
COc1ccc(-n2c(SCC#N)nc3ccccc3c2=O)cc1	68.1*	18.1	0.9	0.3	11.4	-23.4
Cc1cccc(N2CCN(C(=O)C(C)C)CC2)c1C	17.3	-25.3	0.8	0.8	18.4	10.1
COc1cccc(Oc2nc3ncn(Cc4ccccc4)c3c(=O)n2C)c1	18.4	2.7	0.9	0.8	8.7	-17.7
O=C(Nc1ccc(S(=O)(=O)N2CCCc3ccccc32)cc1)C1CCCO1 (stereo not given)	65.3*	1.5	0.4	0.3	59.5*	4.9

Screening data as filed in PubChem BioAssay.
